Screening results from PubChem BioAssay.
KB-3-1 cytotox: kills parental KB-3-1 adenocarcinoma cells. KB-3-1 viability, CellTiter-Glo ATP luminescence, 72 h. Potency, µM (highest dose often 46.1 µM), usual class: cytotoxic. 400,000 compounds, 1.4% hits; note: nearly all actives have a fitted effect of over 60% in size
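Parental KB-3-1 adenocarcinoma cells in phenol-red-free DMEM with 10% FBS were pin-treated with compounds at several concentrations, incubated 72 h at 37 °C, and viability read by CellTiter-Glo luminescence; concentration-effect curves were fitted after normalization.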
MCF10A rerep: induces DNA re-replication in MCF 10a normal breast cells. MCF 10A DNA re-replication, Hoechst nuclear intensity, 48 h. Potency, µM (top dose mostly 46.1 µM), most hits filed as activators. 350,000 compounds, 2.9% hits; note: nearly all actives have a fitted effect of over 50% in size
SW480 rereplic: induces DNA re-replication in SW480 colon adenocarcinoma cells | SW480 DNA re-replication, Hoechst DNA content imaging, 48 h | Potency, µM (titrated, usually from 46.1 µM), most hits filed as activators | 340,000 compounds, 1.8% hits; note: nearly all actives have a fitted effect of over 55% in size
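Image-based read-out: total Hoechst fluorescence of nuclei (405 nm excitation, 500-530 nm emission), with hits raising the fraction of high-intensity nuclei. SW480 colon cells incubated 48 hr with compounds at 37 C.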
HT1080 IDH1KD tx: HT-1080 IDH1 knockdown cell toxicity (counter line); 360,000 compounds, 2% hits; HT-1080 IDH1 knockdown viability, ATP luminescence, 48 h; Potency, µM (highest dose often 46.1 µM), actives largely listed as cytotoxic
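Using the IDH1-knockdown HT-1080 line run in the same batch and compound series as the NT line, viability after 48 h at 37 °C was determined by CellTiter-Glo luminescence and expressed as % activity.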
KB-V1 MDR tox: kills drug-selected multidrug resistant KB-V1 cells; KB-V1 MDR cells viability, CellTiter-Glo, 72 h; 400,000 compounds, 3.4% hits; Potency, µM (titrated, usually from 46.1 µM), usual class: cytotoxic; AID 1347076; note: nearly all actives have a fitted effect of over 60% in size
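Readout: CellTiter-Glo luminescence, 10 min after addition. Cells: KB-V1 MDR subline, 72 h at 37 degrees C with compound. Analysis: corrected, normalized data fitted to concentration-effect curves.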
HT1080-NT tox: kills 2HG-producing HT-1080-NT fibrosarcoma cells; AID 686970; Potency, µM (series often up to 46.1 µM), hits mostly cytotoxic; HT-1080-NT fibrosarcoma viability, CellTiter-Glo ATP luminescence, 48 h; 360,000 compounds, 1.6% hits;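 note: NT is the 2HG producing partner of a matched IDH1 knockdown line; nearly all actives have a fitted effect of over 55% in size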
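Viability by CellTiter-Glo luminescence after 48 h compound exposure at 37C of HT-1080-NT cells (750/well, RPMI, 5% FBS). % activity scaled between DMSO wells and medium-only wells, then curve-fitted and categorized by curve class.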
Numbers stand for hits; 0 = inactive; ? = inconclusive; - = no result given; ! = repeats disagree; [ ] = another dose, or the depositor's remark. Compounds with a hit are over-represented: about 8% of the library has one in this group of screens. Calls come from the whole dose curve; as a rule, active = well fitted curve in the direction sought with a large enough effect; inconclusive = small, poorly fitted or top-dose-only effect, or another doubt; inactive = no such curve, though single readings can be large; an effect the other way counts as inactive or inconclusive.

SMILES	KB-3-1 cytotox	MCF10A rerep	SW480 rereplic	HT1080 IDH1KD tx	KB-V1 MDR tox	HT1080-NT tox
O=C(CCC(=O)N1C[C@H]2C[C@@H](C1)c1cccc(=O)n1C2)NCc1cccc(C(F)(F)F)c1	0	0	0	?	0	0
CCC12CN3CC(CC)(CN(C1)C3c1ccccn1)C2=O (centres undefined)	0	-	-	-	0	-
COc1ccc(CN2CCCC(C(=O)c3ccc(Cl)cc3)C2)c(OC)c1 (centres undefined)	?	0	0	9.2µM	?	?
CCCCn1c(O)c(C(CC)=NCc2cc(OC)cc(OC)c2)c(=O)[nH]c1=O	0	0	0	0	3.7µM	0
CCCOc1ccc(C(=O)NC(=S)N2C[C@H]3C[C@H](C2)c2cccc(=O)n2C3)cc1	0	0	0	0	0	0
CC(=O)OC1N=C(c2ccccc2Cl)c2cc(Br)ccc2NC1=O (centres undefined)	0	0	0	0	?	0
CCOc1ccc(-c2cc(C(=O)N3CCC4(CC3)OCCO4)c3ccccc3n2)cc1	0	0	0	0	0	0
COc1ccc2c(c1)[nH]c1c(C)nccc12	?	?	?	0	23.1µM!	0
CN(C)C(=O)Oc1ccc(C(=O)c2ccccc2)cc1	0	0	0	0	0	0
CCOC(=O)/C(C#N)=C1/C=C(C)NC(c2ccccc2O)=N1	0	6.51µM	0	?	0	?
COC12CCC3(CC1C(C)(O)C(C)(C)C)[C@H]1Cc4ccc(OC5OC(C(=O)O)[C@@H](O)C(O)[C@H]5O)c5c4[C@@]3(CCN1CC1CC1)C2O5 (some centres undefined)	0	0	0	0	0	0
CC(=O)c1cn(Cc2ccccc2C#N)c2ccccc12	?	?	?	?	1.8µM	0
CC(=O)OC1C(O)C(C)OC(OC2C(OC(=O)C3CCC4C(C3)OC3(CC(OC(=O)/C=C/c5ccccc5)C(C)CO3)C43CO3)OC(C)C(O)C2OC(C)=O)C1O (centres undefined)	0.18µM	?	0.21µM	0.065µM	?	0.13µM
CCOC(=O)C1C(=O)NC2(C)CC1c1cc(OC)ccc1O2 (centres undefined)	0	?	0	0	0	0
C[C@]12CCC(=O)C[C@H]1CC[C@@H]1[C@@H]2CC[C@]2(C)C(=O)CC[C@@H]12	0	?	0	0	0	0
CC/C(=N\Nc1ccccc1)c1c(O)[nH]c(=O)[nH]c1=O	0	0	0	3.3µM	0	?
CCCc1c(-c2ccccc2F)ncn1CCc1ccccc1OC	?	-	-	?	16.4µM	?
Cc1ccc(OP(=O)(NC(C)c2ccccc2)Oc2ccc(C)cc2)cc1 (centres undefined)	?	0	?	?	?	0
Cc1ccccc1NC(=NCCCN1CC1)Nc1ccccc1C	?	20.6µM	?	?	0	0
CC(C)n1c(=O)c(C=Nc2cccc([N+](=O)[O-])c2)c(O)n(CCc2ccccc2)c1=O	0	23.1µM	0	0	0	0
c1ccc(/N=C2\N=C(Nc3ccccn3)c3ccccc32)nc1	0	0	?	0	2.9µM	?
CCCNS(=O)(=O)c1ccc(OCC(=O)N2CCN(Cc3ccc4c(c3)OCO4)CC2)cc1	0	?	0	0	?	0
CCN(CC)C(=O)c1ccc(NC(=O)Nc2ccccc2F)cc1	?	0	0	5.17µM	?	7.31µM
O=C(c1ccc2c(c1)ncn2-c1ccc(F)cc1F)N1CCC2(CC1)OCCO2	?	?	?	?	?	14.6µM
c1ccc2c(CNC3CCCCCC3)c[nH]c2c1	?	0	0	20µM	?	?
SMILES	KB-3-1 cytotox	MCF10A rerep	SW480 rereplic	HT1080 IDH1KD tx	KB-V1 MDR tox	HT1080-NT tox
CCOC(=O)[C@]12Cc3c(cc(OC)c(OC)c3OC)[C@H]1N(C(C)C)C(=O)c1ccccc12	13µM	-	-	6.5µM	8.2µM	?
C=CCn1c(=O)c(C=Nc2c(OC)cccc2[N+](=O)[O-])c(O)n(CCCC)c1=O	0	7.3µM	?	0	0	0
CC1CCN(CC(=O)c2cccc(C(F)(F)F)c2)CC1	0	0	0	0	0	0
COc1ccc(CC(=O)N2CCN(C)CC2)cc1	0	0	0	0	0	0
COc1cc2c(cc1C=O)OCO2	0	0	0	0	?	0
CC(C)(C)c1cc(O)ccc1O	-	29.9µM	?	-	-	-
CCNC(=O)O/N=C(\C)c1sc(-c2ccc(Cl)cc2)nc1C	0	?	0	0	0	0
CCCSc1ccc2nc(NC(=O)OC)[nH]c2c1	1.2µM	0.73µM	0.82µM	0.73µM	1.6µM	?
CC[C@H]1CN2CCc3cc(OC)c(OC)cc3[C@H]2C[C@@H]1C[C@@H]1NCCc2cc(OC)c(OC)cc21	-	0	?	-	-	-
COc1ccc(OCC(=O)N2CCN(Cc3cc(=O)n4nc(-c5ccccc5C)sc4n3)CC2)cc1	0	-	-	-	0	-
CN(C)c1ncc(C2=C(Cl)C(=O)C(N3CCCC3)=C(Cl)C2=O)s1	0	?	9.2µM	8.9µM	0	?
COc1ccc(NC(=O)C2Cc3c(-c4cccc(C(C)=O)c4)ccnc3O2)cc1OC (centres undefined)	5.17µM	-	-	?	9.2µM	?
CC12CCC3c4ccc(OC(=O)N(CCCl)CCCl)cc4CCC3C1CCC2O (centres undefined)	?	20.6µM	?	?	5.8µM	?
CCCCCc1cc(O)c2c(c1)OC(C)(C)C1CC=C(C)CC21 (centres undefined)	-	7.5µM	?	-	-	-
Cc1ccc(CN2CCCC(C(=O)c3cccc(C(F)(F)F)c3)C2)o1 (centres undefined)	0	0	0	0	?	0
CCc1ccc(N2C(=O)NC(=O)/C(=C/c3cccn3CCOc3ccc(C(C)CC)cc3)C2=O)cc1 (centres undefined)	0	13µM	13µM	0	0	0
Cc1nn(Cc2ccccc2Cl)c(Cl)c1C(=O)O	0	0	0	0	0	0
CCOC(=O)c1c(C)n(Cc2ccccc2)c2ccc(OCC(O)CNC(C)(C)C)cc12 (centres undefined)	0	?	?	16.4µM	0	?
O=C1c2ccccc2-c2cccc3cccc1c23	0	0	0	0	0	0
O=c1[nH]c(=S)n(C2CC2)c(O)c1/C=N/Nc1cccc2ccccc12	0	0	0	0	0	0
Cc1c(C)n(O)c2ccc3nonc3c12	0	21µM	?	0	0	0
O=C(c1ccc(C(F)(F)F)cc1)C1CCCN(Cc2ccncc2)C1 (centres undefined)	?	?	0	0	7.3µM	0
Nc1ccccc1C(=O)OCCc1ccccc1	0	0	0	0	0	?
CC1(C)C(=O)CCC2C1=CCC1C2CCC2(C)C(O)CCC12 (centres undefined)	0	0	0	0	0	0
Cc1ccccc1NS(=O)(=O)c1ccc(OCC(=O)N2CCN(C)CC2)cc1	0	0	0	0	0	0
